According to PubChem BioAssay (Tox21):
Several values for one entry are separate records, joined by “and”; a condition that tells them apart may be missing. Equal values may be shown once. Inconclusive results are not listed. Entries that show only a call come without a potency. Some compounds were tested as several samples or in several runs, with calls that do not always agree. Activity calls are given as the source filed them. Unless noted, calls follow the shape of the full dose curve.

Legend:
[1] = Nuclear factor erythroid 2-related factor 2/antioxidant responsive element (Nrf2/ARE) small molecule agonists: luciferase reporter gene qHTS assay in human keratinocytes (AID 1919969); also: nearly all actives have a fitted effect of over 35% in size
[2] = biological target: Gonadotropin-releasing hormone receptor (Homo sapiens) (UniProt P30968); experiment: Human gonadotropin-releasing hormone receptor (GnRHR) small molecule agonists, calcium flux assay in GnRHR-HEK293 cells (AID 1920063); also: nearly all actives have a fitted effect of over 35% in size
Summary of the method: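 HEK293 cells stably expressing human GnRHR were plated 18 h at 37 °C, loaded with calcium dye 1 h at 37 °C, then given compound in agonist mode; fluorescence (Ex/Em 480/540) read kinetically for 3 min at 1 s intervals.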

[3] = biological target: KiSS-1 receptor (Homo sapiens) (UniProt Q969F8); experiment: Human kisspeptin (KISS1R) small molecule agonists, calcium flux assay in KISS1R-HEK293 cells (AID 1920064; active = well fitted activation curve with a large enough effect in the repeat runs)
Summary of the method: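 HEK293 cells stably expressing human KISS1R were plated 18 h at 37 °C, loaded with calcium dye for 1 h at 37 °C, then given compound by pin tool. Fluorescence (Ex/Em 480/540) was read kinetically for 3 min.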

[4] = G protein-coupled receptor (GPCR) small molecule agonists, calcium flux assay: HEK293 wild type cell line counter screen (AID 1920065)
Summary of the method: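 Cells were plated and cultured 18 h at 37 C/5% CO2, then loaded with calcium dye for 1 h at 37 C. Compounds in DMSO were pin-transferred in agonist mode, and fluorescence (Ex/Em 480/540) was read kinetically for 3 min at 1 s intervals.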

[5] = p53 small molecule agonists, cell-based qHTS assay with rat liver microsomes (AID 1963578)
Summary of the method: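 Metabolic activation by rat liver microsomes and NADPH, each 0.5 mg/mL final, added right after compounds to p53RE-bla reporter cells (4,000/well, plated 5 h earlier). 16 h at 37 C, then LiveBLAzer substrate for 2 h at room temperature in the dark; fluorescence read-out.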

[6] = p53 small molecule agonists, cell-based qHTS assay with human liver microsomes: qHTS cell viability counter screen (AID 1963579); also: nearly all actives have a fitted effect of over 45% in size; also: potency is read from the fitted curve at half-maximal effect
Summary of the method: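 Metabolic activation used human liver microsomes and NADPH, both 0.5 mg/mL final, over 16 hours at 37 C on p53RE-bla cells (4,000/well). Cytotoxicity measured by CellTiter-Glo luminescence, 30 min at room temperature.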

[7] = p53 small molecule agonists, cell-based qHTS assay with rat liver microsomes: qHTS cell viability counter screen (AID 1963580); also: nearly all actives have a fitted effect of over 45% in size; also: potency is read from the fitted curve at half-maximal effect
Summary of the method: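 p53RE-bla HCT-116 cells were exposed 16 h at 37 C to compounds with rat liver microsomes (0.5 mg/mL) and NADPH (0.5 mg/mL). Viability was measured in the same wells as ATP content by CellTiter-Glo luminescence.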

[8] = p53 small molecule agonists, cell-based qHTS assay (AID 1963582; active = well fitted activation curve with a large enough effect in the signal ratio in the repeat runs, not every such curve was filed as active; the % refers to the signal ratio)
Summary of the method: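 p53RE-bla beta-lactamase reporter cells rested 5 h at 37 C/5% CO2, then received compounds in DMSO by pin transfer and were incubated 16 h at 37 C. LiveBLAzer B/G FRET substrate was loaded for 2 h at room temperature before fluorescence reading.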

[9] = biological target: 5-hydroxytryptamine receptor 2A (Homo sapiens) (UniProt P28223); experiment: 5-hydroxytryptamine receptor 2A (HTR2A) small molecule antagonists, cell-based qHTS assay (AID 1963586); also: nearly all actives have a fitted effect of over 45% in size
Summary of the method: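 Antagonist-mode intracellular calcium assay: DOI (4 nM) added after 5 min compound pre-incubation at room temperature to dye-loaded HTR2A-CHO cells. Fluorescence followed for 3 min, sampled every second.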

[10] = biological target: 5-hydroxytryptamine receptor 2A (Homo sapiens) (UniProt P28223); experiment: 5-hydroxytryptamine receptor 2A (HTR2A) small molecule agonists, cell-based qHTS assay (AID 1963587); also: nearly all actives have a fitted effect of over 30% in size; also: potency is read from the fitted curve at half-maximal effect
Summary of the method: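 CHO cells stably expressing human HTR2A, plated 18 h, loaded with calcium dye 1 h at 37 C. Agonist mode: compounds added and intracellular calcium fluorescence recorded kinetically for 2 min at 1 sec intervals.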

[11] = biological target: Muscarinic acetylcholine receptor M1 (Homo sapiens) (UniProt P11229); experiment: Cholinergic receptor muscarinic 1 (CHRM1) small molecule antagonists, cell-based qHTS assay (AID 1963588); also: nearly all actives have a fitted effect of over 40% in size
Summary of the method: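 CHRM1-CHO calcium-flux assay, antagonist mode. Cells were seeded 18 h, dye-loaded 1 h at 37 C and given compound for 5 min at RT, then acetylcholine was added at 50nM. FDSS fluorescence was read 3 min; 15 concentrations, three runs.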

[12] = biological target: Muscarinic acetylcholine receptor M1 (Homo sapiens) (UniProt P11229); experiment: Cholinergic receptor muscarinic 1 (CHRM1) small molecule agonists, cell-based qHTS assay (AID 1963589); also: nearly all actives have a fitted effect of over 35% in size
Summary of the method: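 CHO cells stably expressing human CHRM1, seeded 18 h at 37 C/5% CO2, dye-loaded 1 h at 37 C, then given compound in agonist mode; intracellular calcium fluorescence read kinetically at 1 s intervals. Fifteen concentrations, three independent runs.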

[13] = cAMP Responsive Elements (CRE) small molecule agonists, cell-based qHTS assay (AID 1963590)
Summary of the method: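 CRE-bla HEK 293T cells in DMEM with 10% dialyzed FBS, NEAA, pyruvate and 25 mM HEPES were plated 18 h at 37 C/5% CO2, then exposed to compounds in DMSO for 3 h before LiveBLAzer B/G FRET substrate addition.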

[14] = cAMP Responsive Elements (CRE) small molecule antagonists, cell-based qHTS assay (AID 1963591; active = well fitted inhibition curve with a large enough effect in the signal ratio in the repeat runs, not every such curve was filed as active; the % refers to the signal ratio)
Summary of the method: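 CRE-bla HEK293T cells were plated 18 h at 37 °C/5% CO2, pinned with compound in DMSO, then stimulated with NKH477 at 0.25 uM final for 3 h. LiveBLAzer B/G FRET substrate was added and plates incubated 2 h at room temperature.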

[15] = biological target: Beta-2 adrenergic receptor (Homo sapiens) (UniProt P07550); experiment: Adrenergic beta2 receptor (ADRB2) small molecule antagonists, cell-based qHTS assay (AID 1963592); also: nearly all actives have a fitted effect of over 50% in size; also: potency is read from the fitted curve at half-maximal effect
Summary of the method: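 Cells (CHO, stable ADRB2 overexpression) incubated 18-20hr at 37C; compounds added from DMSO; agonist mix (1nM isoproterenol, 100uM IBMX, 25uM Ro-20-1724) added; 0.5hr RT; d2-cAMP and anti-cAMP-cryptate added; 1hr RT; 665/615 nm read.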

[16] = biological target: Beta-2 adrenergic receptor (Homo sapiens) (UniProt P07550); experiment: Adrenergic beta2 receptor (ADRB2) small molecule agonists, cell-based qHTS assay (AID 1963593);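 also: CHO cells stably overexpressing human ADRB2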
Summary of the method: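 CHO cells stably over-expressing ADRB2 were plated overnight at 37C, then dosed with compounds plus a stimulation mix containing 100uM IBMX and 25uM Ro-20-1724 for 0.5hr at room temperature. cAMP was measured by HTRF competition, 1hr.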

[17] = biological target: D(2) dopamine receptor (Homo sapiens) (UniProt P14416); experiment: Dopamine D2 receptor (DRD2) small molecule agonists, cell-based qHTS assay (AID 1963594); also: nearly all actives have a fitted effect of over 35% in size
Summary of the method: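 HEK293 cells stably expressing human DRD2, pre-treated with PDE inhibitor Ro20-1724 (0.1 mM final) and compound 10 min at room temperature, then stimulated with NKH477 (200nM […]) for 30 min. cAMP read by HTRF (665/620 nm).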

[18] = biological target: D(2) dopamine receptor (Homo sapiens) (UniProt P14416); experiment: Dopamine D2 receptor (DRD2) small molecule antagonists, cell-based qHTS assay (AID 1963595; active = well fitted inhibition curve with a large enough effect in the signal ratio in the repeat runs, with a control signal flat; the % refers to the signal ratio; also: potency is read from the fitted curve at half-maximal effect)
Summary of the method: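 In this cell-based antagonist screen, compounds act for 10 min at room temperature before a 30 min challenge with 12 nM quinpirole and 200 nM NKH477. cAMP is quantified by HTRF competition in DRD2-HEK293 cells containing 0.1 mM Ro20-1724.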

[19] = p53 small molecule agonists, cell-based qHTS assay: qHTS cell viability counter screen (AID 1963581); also: nearly all actives have a fitted effect of over 45% in size; also: potency is read from the fitted curve at half-maximal effect
Summary of the method: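 p53RE-bla HCT-116 cells were exposed to compounds for 16 h at 37 C; after the beta-lactamase FRET read in the same wells, CellTiter-Glo was added and luminescence (intracellular ATP) read after 30 min at room temperature.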

[20] = p53 small molecule agonists, cell-based qHTS assay with human liver microsomes (AID 1963577);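 also: p53 response element beta-lactamase reporter cells with liver microsomes plus NADPH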
Summary of the method: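 With metabolic activation: human liver microsomes (0.5 mg/mL final) plus NADPH (0.5 mg/mL final) added alongside compounds to p53RE-bla cells; 16 h 37 C exposure; beta-lactamase read by LiveBLAzer fluorescence.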

Gonadotropin-releasing hormone receptor (Homo sapiens), sequence (P30968 whole entry, looked up): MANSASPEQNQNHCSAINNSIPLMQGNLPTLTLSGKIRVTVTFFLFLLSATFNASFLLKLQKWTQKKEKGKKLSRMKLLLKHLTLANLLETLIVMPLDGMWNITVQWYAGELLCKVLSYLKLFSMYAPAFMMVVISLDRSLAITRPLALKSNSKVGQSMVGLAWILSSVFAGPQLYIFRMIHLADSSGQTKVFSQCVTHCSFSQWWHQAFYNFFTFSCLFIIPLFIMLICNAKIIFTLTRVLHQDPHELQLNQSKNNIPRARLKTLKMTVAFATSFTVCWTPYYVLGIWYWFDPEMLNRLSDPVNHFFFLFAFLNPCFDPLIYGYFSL
Beta-2 adrenergic receptor (Homo sapiens), sequence (P07550 whole entry, looked up): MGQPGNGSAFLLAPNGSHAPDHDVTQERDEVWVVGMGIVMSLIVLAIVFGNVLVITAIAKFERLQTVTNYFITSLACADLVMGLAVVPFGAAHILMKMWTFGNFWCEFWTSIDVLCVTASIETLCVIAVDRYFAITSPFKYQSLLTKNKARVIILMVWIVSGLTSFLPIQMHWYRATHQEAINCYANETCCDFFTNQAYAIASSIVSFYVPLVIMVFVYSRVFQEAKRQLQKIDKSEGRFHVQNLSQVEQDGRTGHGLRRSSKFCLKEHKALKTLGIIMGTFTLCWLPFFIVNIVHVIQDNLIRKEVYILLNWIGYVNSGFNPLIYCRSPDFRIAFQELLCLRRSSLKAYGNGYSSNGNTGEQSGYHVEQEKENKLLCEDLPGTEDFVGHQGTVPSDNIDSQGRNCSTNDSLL
D(2) dopamine receptor (Homo sapiens), sequence (P14416 whole entry, looked up): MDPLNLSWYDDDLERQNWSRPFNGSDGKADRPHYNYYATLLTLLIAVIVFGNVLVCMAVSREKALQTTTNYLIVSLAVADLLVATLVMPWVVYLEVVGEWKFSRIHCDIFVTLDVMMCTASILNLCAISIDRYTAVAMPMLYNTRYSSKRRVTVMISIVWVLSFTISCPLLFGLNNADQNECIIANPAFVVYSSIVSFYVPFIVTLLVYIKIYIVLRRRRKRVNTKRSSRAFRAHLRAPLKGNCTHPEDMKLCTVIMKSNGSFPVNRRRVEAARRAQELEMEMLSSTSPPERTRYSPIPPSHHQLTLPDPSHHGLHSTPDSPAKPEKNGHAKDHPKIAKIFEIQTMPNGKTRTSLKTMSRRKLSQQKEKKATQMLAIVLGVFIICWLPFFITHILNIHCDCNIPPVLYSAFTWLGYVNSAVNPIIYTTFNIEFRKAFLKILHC
Muscarinic acetylcholine receptor M1 (Homo sapiens), sequence (P11229 whole entry, looked up): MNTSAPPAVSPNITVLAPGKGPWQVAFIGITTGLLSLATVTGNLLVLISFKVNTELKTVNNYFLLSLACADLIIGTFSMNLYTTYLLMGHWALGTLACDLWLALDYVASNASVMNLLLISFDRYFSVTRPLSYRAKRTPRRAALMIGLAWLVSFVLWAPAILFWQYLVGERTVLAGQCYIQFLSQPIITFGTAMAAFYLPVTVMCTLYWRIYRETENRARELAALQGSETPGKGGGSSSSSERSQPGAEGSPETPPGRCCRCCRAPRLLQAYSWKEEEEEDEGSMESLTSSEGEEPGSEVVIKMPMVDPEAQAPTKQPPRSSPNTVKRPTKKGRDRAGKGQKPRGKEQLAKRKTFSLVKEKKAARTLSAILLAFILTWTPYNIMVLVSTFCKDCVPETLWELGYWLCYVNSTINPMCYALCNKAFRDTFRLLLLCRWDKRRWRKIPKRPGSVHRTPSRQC
5-hydroxytryptamine receptor 2A (Homo sapiens), sequence (P28223 whole entry, looked up): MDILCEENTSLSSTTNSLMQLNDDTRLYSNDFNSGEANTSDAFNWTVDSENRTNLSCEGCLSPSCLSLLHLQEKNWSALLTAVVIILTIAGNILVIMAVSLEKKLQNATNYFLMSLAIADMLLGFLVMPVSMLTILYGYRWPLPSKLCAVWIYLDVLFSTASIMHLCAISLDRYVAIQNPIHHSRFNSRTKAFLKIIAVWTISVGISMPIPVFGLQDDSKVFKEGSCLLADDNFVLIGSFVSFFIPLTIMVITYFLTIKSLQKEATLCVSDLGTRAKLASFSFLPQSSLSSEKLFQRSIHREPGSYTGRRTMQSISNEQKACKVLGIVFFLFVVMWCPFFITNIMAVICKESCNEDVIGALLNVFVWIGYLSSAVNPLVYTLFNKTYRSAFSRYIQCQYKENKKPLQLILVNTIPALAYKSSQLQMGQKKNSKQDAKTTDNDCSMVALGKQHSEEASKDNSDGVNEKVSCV
KiSS-1 receptor (Homo sapiens), sequence (Q969F8 whole entry, looked up): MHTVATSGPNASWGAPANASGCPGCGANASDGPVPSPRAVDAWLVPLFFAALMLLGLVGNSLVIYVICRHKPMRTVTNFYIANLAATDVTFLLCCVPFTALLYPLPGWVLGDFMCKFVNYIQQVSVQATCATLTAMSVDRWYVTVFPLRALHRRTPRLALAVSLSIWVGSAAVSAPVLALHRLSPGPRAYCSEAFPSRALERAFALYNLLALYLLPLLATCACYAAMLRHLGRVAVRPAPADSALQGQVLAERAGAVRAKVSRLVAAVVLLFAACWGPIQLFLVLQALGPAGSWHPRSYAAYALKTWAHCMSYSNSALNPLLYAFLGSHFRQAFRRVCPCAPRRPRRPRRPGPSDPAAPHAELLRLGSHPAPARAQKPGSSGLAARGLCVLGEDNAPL

Compound	Potency [1]	Potency [2]	Potency [3]	Potency [4]	Potency [5]	Potency [6]	Potency [7]	Potency [8]	Potency [9]	Potency [10]	Potency [11]	Potency [12]	Potency [13]	Potency [14]	Potency [15]	Potency [16]	Potency [17]	Potency [18]	Potency [19]	Potency [20]
OCC1CO1 (centres undefined)	inactive	inactive	inactive	inactive	inactive	inactive	41.5 µM (active) and inactive	inactive	inactive	inactive	inactive	inactive	inactive	inactive	inactive	inactive	inactive	inactive		
CCC[CH2][Sn]([Cl])([Cl])[CH2]CCC		inactive	inactive	inactive	inactive		18.5 µM (active) and 45.8 µM (active)		inactive	inactive		inactive			inactive	inactive	inactive			
Oc1cccc2cccnc12		inactive	inactive	inactive		inactive and 971 nM (active) and 913 nM (active)							inactive	inactive	inactive	inactive	inactive	inactive	inactive	
CCN(CC)N=O	inactive	inactive	inactive		inactive		inactive	inactive					inactive	inactive	inactive		inactive	inactive		inactive
Oc1cc(Cl)ccc1Oc1ccc(Cl)cc1Cl	inactive			inactive	inactive	16.6 µM (active) and inactive	37.2 µM (active) and inactive	inactive	inactive	35.5 µM (active)	inactive	inactive			52.6 µM (active)		inactive	55.8 µM (active)	26.3 µM (active)	
OCCCl	inactive	inactive	inactive		inactive	inactive	inactive	inactive	inactive	inactive	inactive	inactive	inactive	inactive	inactive	inactive		inactive	inactive	inactive
Oc1c(Br)cc(Br)cc1Br	inactive	inactive	inactive	inactive		inactive	inactive		inactive	inactive	inactive	inactive		inactive	inactive		inactive	inactive	inactive	
